Giardia killer – Small Molecules that selectively kill Giardia lamblia: qHTS | Giardia lamblia trophozoite viability | activity change, % at 7.66 µM, hits read low | hit rate 0.15% among 340,000; in the data active means activity change below about -80%; inconclusive means between about -30% and that limit;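 further: parasites exposed to compound for two days anaerobically before the ATP read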
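Compounds were tested on trophozoites seeded at 100 cells/well and held 48 hrs at 37 deg C anaerobically. An ATP-based luminescent kit measured the remaining live cells.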
Pin1 inh – qHTS Assay to Find Inhibitors of Pin1 | hit rate 0.009% among 390,000 | Peptidyl-prolyl cis-trans isomerase NIMA-interacting 1 (Homo sapiens), Q13526 | Potency, µM (titrated, usually from 115 µM), for the others: at the top dose activity, negative = inhibition, actives largely listed as inhibitors | AID 504891, 2011 | Pin1 FP peptide displacement, HiFluor488, 10 min; active means well fitted inhibition curve with a large enough effect in the polarisation, with a control signal flat, not every such curve was filed as active; inconclusive means small, poorly fitted or top-dose-only effect, or effect the other way, or a change in a side signal; inactive means no such curve, though single readings can be large or run the other way; the % refers to the polarisation; further: potency means the concentration at half of the fitted maximal effect
Target sequence (Q13526 whole entry, looked up): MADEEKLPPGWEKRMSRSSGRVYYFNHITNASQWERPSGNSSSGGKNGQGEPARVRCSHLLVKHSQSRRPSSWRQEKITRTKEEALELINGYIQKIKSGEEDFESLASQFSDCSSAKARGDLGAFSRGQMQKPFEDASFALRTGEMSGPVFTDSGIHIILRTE
TrxR1 substrate – qHTS Assay for Substrates of Mammalian Selenoprotein Thioredoxin Reductase 1 (TrxR1): qHTS; Thioredoxin reductase 1, cytoplasmic (Rattus norvegicus), O89049; purified TrxR1 substrate turnover, NADPH consumption readout; Potency, µM (titrated, usually from 114 µM), for inactives: at the highest dose activity change, negative = substrate turnover; hit rate 0.01% among 390,000; further: potency means the concentration at half of the fitted maximal effect; nearly all actives have a fitted effect of over 50% in size
Target sequence (O89049 whole entry, looked up): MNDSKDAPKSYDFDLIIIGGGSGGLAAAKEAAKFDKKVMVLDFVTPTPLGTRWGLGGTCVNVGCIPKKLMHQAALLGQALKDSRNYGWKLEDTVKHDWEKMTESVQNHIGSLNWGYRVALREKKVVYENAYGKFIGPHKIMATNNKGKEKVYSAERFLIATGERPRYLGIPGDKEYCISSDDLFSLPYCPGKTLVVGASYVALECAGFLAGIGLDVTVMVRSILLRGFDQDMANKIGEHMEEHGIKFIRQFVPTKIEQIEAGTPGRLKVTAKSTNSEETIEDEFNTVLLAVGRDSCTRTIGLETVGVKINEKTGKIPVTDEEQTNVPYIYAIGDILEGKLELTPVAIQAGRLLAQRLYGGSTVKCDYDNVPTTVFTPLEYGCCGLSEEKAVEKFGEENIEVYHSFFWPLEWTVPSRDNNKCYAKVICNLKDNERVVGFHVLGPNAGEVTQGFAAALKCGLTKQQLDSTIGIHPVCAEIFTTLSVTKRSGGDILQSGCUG
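Rat TrxR1, dispensed at 90 nM, was prereduced with 400 uM NADPH (final) for 5 min at ~22 deg C, then incubated with compound 15 min before 400 uM selenite. A first-read NADPH fluorescence drop versus no-compound background flagged substrates.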
TrxR1 inh – qHTS Assay for Inhibitors of Mammalian Selenoprotein Thioredoxin Reductase 1 (TrxR1): qHTS. hit rate 1% among 390,000. Potency, µM (titrated, usually from 114 µM), inactives show at the top dose activity change, negative = inhibition, actives largely listed as inhibitors. AID 588453, 2011. recombinant rTrxR1, NADPH fluorescence consumption, selenite substrate; further: potency means the concentration at half of the fitted maximal effect; nearly all actives have a fitted effect of over 65% in size
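Rat TrxR1 (90 nM in the dispensed reagent) was pre-reduced with 400 uM NADPH for 5 min at room temperature, then incubated with compound for 15 min. After 400 uM selenite was added, NADPH fluorescence (Ex 340/Em 450 nm) was followed for 8 min.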
KAT2A inh – qHTS Assay for Inhibitors of GCN5L2; Histone acetyltransferase KAT2A (Homo sapiens), Q92830; GCN5L2 HAT assay, ThioGlo1 CoA-SH fluorescence; Potency, µM (series often up to 58.9 µM), inactives show at the top dose activity change, negative = inhibition, usual class: inhibitors; hit rate 0.21% among 390,000; further: potency means the concentration at half of the fitted maximal effect
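GCN5L2 (20nM final) in 50mM HEPES, 0.1mM EDTA pH 7.5, 0.01% Tween-20 was preincubated 15 min at room temperature with compound, then given ThioGlo1 (50uM), H3(1-25) peptide (75uM) and acetyl-CoA (70uM); CoA-thiol fluorescence (Ex340/Em540) was read at 0 and 20 min.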
GALK inhibitor – qHTS Assay for Inhibitors of Human Galactokinase (GALK). hit rate 0.007% among 270,000. Potency, µM (doses to about 57.5 µM), for the others: at the top dose activity change, negative = inhibition, usual class: inhibitors. Purified GALK, Kinase-Glo residual ATP luminescence. P51570; further: potency means the concentration at half of the fitted maximal effect
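Kinase-Glo Plus luminescence measured ATP left after a 1 h room-temperature reaction. The reaction used 5 nM GALK, 100 uM galactose and 35 uM ATP at pH 8.0 (20 mM HEPES, 5 mM MgCl2, 60 mM NaCl, 1 mM DTT, 0.01% BSA).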
* = called active by the depositor; ? = inconclusive; / = not tested or not shown; [ ] = dose if it differs, or a comment. This is a sample that favours compounds with a hit; in the whole collection about 1.3% have one here. Unless noted, the call rests on the fitted dose curve; in most records, active means well fitted curve in the direction sought with a large enough effect; inconclusive means small, poorly fitted or top-dose-only effect, or another doubt; inactive means no such curve, though single readings can be large; an effect the other way counts as inactive or inconclusive. On the % scale 0 is the no-effect control and ±100 the full control effect.

SMILES	Giardia killer	Pin1 inh	TrxR1 substrate	TrxR1 inh	KAT2A inh	GALK inhibitor
COC(=O)c1sc(NC(=O)c2cc3nc(-c4ccc(Br)cc4)cc(C(F)(F)F)n3n2)c(C(=O)OC)c1C	/	-3%	3%[57.1 µM]	14%[57.1 µM]	0%	/
O=C(Cn1cc(C(=O)C2CC2)c2ccccc21)Nc1ccc(Br)cc1	/	5%	1%	32%	-3%	/
CC(=O)c1ccc(OCc2cc(C(=O)N3CC[C@@H]4CCCC[C@H]4C3)no2)cc1	18	-3%	-13%	25µM*	-12%	4%
C[C@H](N)C(=O)N[C@@H](CO)C(=O)N[C@H](C(=O)N[C@H](C(=O)N[C@H](C(=O)N[C@@H](CC(N)=O)C(=O)N[C@@H](Cc1ccc(O)cc1)C(=O)N[C@H](C(=O)O)[C@@H](C)O)[C@@H](C)O)[C@@H](C)O)[C@@H](C)O	/	/	/	/	-13%	/
O=C(NCCC1=CCCCC1)c1ccc2c(c1)N(Cc1cccc(Cl)c1)C(=O)c1ccccc1S2=O (stereo not given)	/	25%	-5%[57.1 µM]	25%[57.1 µM]	-1%	/
COc1cc(C=c2c3ccccc3n3c2cc(-c2ccccc2)[n+]3C)cc(OC)c1OC	0	-10%	-10%	50µM*	/	/
C=C(CN(C)C)C(=O)c1ccc(C)cc1C	-3	7%	15%[11.4 µM]	2µM*	/	/
Cc1cc(C)n2nc3nc(N4CCCCC4)nc(-c4ccco4)c3c2n1	-1	?	3%[57.1 µM]	10µM*	-8%	0%
Cc1c(NC(=O)c2cc3ccccc3o2)cccc1-c1nc2ccccc2o1	/	?	13%	12%	-6%	/
C[C@@H]1CC=C[C@@H]2[C@H]1C(=O)N(Cc1ccccc1)[C@H]2c1cccc(Br)c1	7	-8%	-2%	11%	-4%	/
CC1(C)C(/C=C/C=C/C=C/C=C2\N(CCCCS(=O)(=O)O)c3ccc4ccccc4c3C2(C)C)=[N+](CCCCS(=O)(=O)[O-])c2ccc3ccccc3c21	-2	?	-16%	3.5µM*	10µM*	/
COc1ccc(-c2cc3ccccc3oc2=O)cc1NC(=O)c1ccc(Br)o1	9	?	31%[57.1 µM]	-7%[57.1 µM]	-17%	2%
COc1ccc(/C=C2/C=Cc3ccccc32)cc1	/	/	-1%	-16%	/	/
COc1ccccc1N1CCN(C(=O)/C=C/c2ccco2)CC1	-8	0%	-7%	40µM*	-9%	1%
O=C(O)c1ccccc1Nc1cc(Cl)c2nonc2c1[N+](=O)[O-]	-20	-10%	-14%	1.6µM*	-14%	2%
Cc1cc2ncn(/N=C/c3ccc([N+](=O)[O-])s3)c2cc1C	-98*	5%	-10%	-19%	22%	1%
CN(CCC#N)c1ccc(/C=C/c2ccnc3ccccc23)cc1	/	/	-8%	-14%	/	/
O=C1NC(=O)c2c1c(-c1ccccc1)cc1[nH]c3ccc(O)cc3c21	/	/	/	/	4%	/
CC(/C=C/c1ccco1)=N\NC(=O)C(O)c1ccccc1 (stereo not given)	-4	10%	-13%	18µM*	0%	1%
O=C(On1c(-c2ccccc2)nc2ccccc2c1=O)c1ccco1	3	-2%	9%	5µM*	/	-3%
O=C(O)CC1=C(O)C(=O)N(c2ccccc2)C1c1ccccc1 (stereo not given)	-7	-3%	-8%	45µM*	-4%	0%
O=C(Nc1cccc(Cl)c1Cl)c1cc(S(=O)(=O)N2CCC3(CC2)OCCO3)ccc1F	/	13%	4%[57.1 µM]	30%[57.1 µM]	-8%	/
COc1ccc(C(=O)Nc2ccc3nc(SCC(=O)N4CCOCC4)sc3c2)cc1	/	-11%	12%	26%	-12%	/
CCOC(=O)c1cc(CC)sc1NC(=O)CN1CCN(C(=O)c2ccco2)CC1	-15	19%	-6%	35µM*	-17%	-5%
COC(=O)c1ccc(C(=O)OC)c(NC(=O)/C=C/C(=O)O)c1	-3	-6%	31%	45µM*	8%	0%
SMILES	Giardia killer	Pin1 inh	TrxR1 substrate	TrxR1 inh	KAT2A inh	GALK inhibitor
O=C(CCc1ccccc1)c1ccc2c(c1)OCCCO2	-5	9%	2%	12%	-6%	0%
Cc1ccc(C)c(NC(=O)c2nc(S(=O)(=O)Cc3ccc(F)cc3)ncc2Cl)c1	/	38%	3%	1.6µM*	-5%	/
CC(=O)ON1C(C)(C)Cc2noc(N)c2C1(C)C	-19	-14%	-1%	7%	-23%	-1%
O=C(/C=C/c1ccccc1[N+](=O)[O-])Nc1ccccc1	-23	11%	-1%	21%	3%	7%
Cc1ccc(NS(=O)(=O)c2cc3c(cc2F)NC(=O)CC3)cc1C	/	-5%	/	/	/	/
COc1ccc(NC(=O)CSc2oc(-c3ccc(C)cc3)nc2S(=O)(=O)c2ccc(C)cc2)c(OC)c1	/	4%	7%[2.29 µM]	50µM*	-4%	/
Cc1cccc(CNc2ncnc3ccc(-c4ccoc4)cc23)c1	-19	2%	22%	23%	?	/
O=C(Nc1ccc(S(=O)(=O)N2CCOCC2)cc1)c1ccc([N+](=O)[O-])s1	?	2%	3%[57.1 µM]	8%[57.1 µM]	-23%	/
Cc1ccc(S(=O)(=O)N2CCOCC2)cc1NC(=O)COC(=O)c1ccc(Br)o1	-10	-4%	-5%	-2%	/	/
COc1ccc(/C=C2\CCC(C3CCCC3)C2=O)cc1Cn1cccn1 (stereo not given)	0	-4%	-7%	8%	-10%	-3%
Cc1ccc(/C=C2\C(=O)NC(=O)N2C)o1	-2	-1%	-4%	50µM*	0%	-7%
CCn1nc(C)cc1-c1nnc(Sc2ncc([N+](=O)[O-])s2)n1C	0	-3%	-10%	0.35µM*	-11%	-3%
O=[N+]([O-])c1ccc(/C=N/n2c(CO)nc3ccccc32)s1	-106*	?	-9%	-19%	18%	1%
CC[C@@]1(c2cccc(C)c2)C(=O)N(C(=O)OC)N1C(=O)OC	6	-3%	4%	2µM*	1%	/
O=C(CSc1ccc(-c2ccco2)nn1)c1ccccc1	5	?	-6%	28µM*	39%	0%
Cc1ccc(C(C2C(=O)CC(C)(C)CC2=O)C2C(=O)CC(C)(C)CC2=O)s1	0	-4%	-13%	40µM*	-4%	-1%
N#Cc1nc(NCCCCO)nc(Nc2ccccc2)n1	/	-1%	/	/	/	/
Cc1ccc(S(=O)(=O)CCC(=O)Oc2ccc3c(C)cc(=O)oc3c2)cc1	-28	1%	382%	71µM*	-17%	/
C[n+]1c(/C=C/c2ccc3c(c2)OCO3)ccc2ccccc21	8	11%	-3%	4%	?	0%
Oc1cc(NCCN2CCOCC2)cc2cccnc12	1	-29%	0%	11µM*	-1%	/
